ANO1 activ = activates or potentiates the mouse TMEM16A chloride channel; Q8BHY3; HEK293 TMEM16A/YFP-H148Q/I152L, iodide quench fluorescence; stronger effect = lower value; B-score at 10 µM; 0.3% of 340,000 active; AID 623877;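 active means fluorescence-ratio B-score plate-corrected deviation score at least 3 library SD below zero, with starting fluorescence score within 5 deviations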;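 further: channel opened by trigger with iodide after compound preincubation; score built on the fluorescence ratio of max minus min over baseline; more negative score means more quench and so TMEM16A activation or potentiation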
CHT inh = inhibitors of human choline transporter CHT | B-score at 10 µM | 0.86% of 310,000 active | CHT-expressing cells, membrane potential dye, choline response; stronger effect = lower value;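 active means B-score over 3 SD under the library average, and starting fluorescence ratio not unusually high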;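 further: choline stimulus applied at its EC90 after an EC20 pre-addition; B-score computed on integrated fluorescence ratio after choline addition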
Target sequence (Q9GZV3 whole entry, looked up): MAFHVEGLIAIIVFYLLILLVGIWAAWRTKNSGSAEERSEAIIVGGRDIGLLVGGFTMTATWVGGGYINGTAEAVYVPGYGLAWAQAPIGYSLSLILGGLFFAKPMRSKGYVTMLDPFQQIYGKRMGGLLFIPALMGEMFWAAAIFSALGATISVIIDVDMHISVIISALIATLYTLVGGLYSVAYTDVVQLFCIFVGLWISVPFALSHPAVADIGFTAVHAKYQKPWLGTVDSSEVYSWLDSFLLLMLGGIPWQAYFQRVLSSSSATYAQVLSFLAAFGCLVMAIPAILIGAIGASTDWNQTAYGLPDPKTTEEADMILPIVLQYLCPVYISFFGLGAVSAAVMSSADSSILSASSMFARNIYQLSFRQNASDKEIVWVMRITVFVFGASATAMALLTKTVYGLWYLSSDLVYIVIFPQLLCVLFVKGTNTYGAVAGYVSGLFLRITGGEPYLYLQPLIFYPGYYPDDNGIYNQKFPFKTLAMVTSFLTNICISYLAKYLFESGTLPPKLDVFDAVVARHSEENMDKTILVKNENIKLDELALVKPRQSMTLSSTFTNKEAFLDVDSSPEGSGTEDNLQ
Rce1 inh = yeast Ras-converting enzyme inhibition. AID 2563. calls only. 0.27% of 290,000 active. Q03530. yeast membranes, quenched prenylated peptide cleavage fluorescence;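 active means fall in fluorescence gain of 50% or more versus controls, with final raw signal at or below 3038400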;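 further: plate controls were neutral control wells for no effect and wells lacking membranes for full effect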
Kir21 inh = inhibitors of mouse Kir2.1 inward-rectifier potassium channel; P35561; HEK293-Kir2.1, FluxOR thallium flux fluorescence; stronger effect = lower value; B-score at 10 µM; 0.85% of 310,000 active; AID 1672;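 active means fluorescence ratio B-score at or below minus 3 SD of library scores, with starting-brightness B-score within 2 SD, cut at about -4.2 in these data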;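 further: channel flux triggered by added potassium and thallium sulfate stimulus; B-score of peak minus minimum fluorescence over baseline after thallium stimulus; more negative B-score means stronger Kir2.1 block with less thallium influx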
CHT allo act = allosteric activators of human choline transporter CHT; 0.49% of 310,000 active; Q9GZV3; B-score at 10 µM; CHT-expressing cells, membrane potential dye, choline EC20; stronger effect = higher value; LV-AA mutant CHT in HEK293 cells;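 active means initial fluorescence not abnormally high and integrated response B-score, plate-corrected, over 3 SD above library mean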
ANO1 block = mouse TMEM16A channel inhibition, primary screen | normalized B-score (activity score, 25-100; higher = stronger inhibition) at 10 µM | AID 588511 | 1.2% of 310,000 active | Q8BHY3 | HEK293 TMEM16A/YFP iodide influx fluorescence, ionomycin;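 active means ratio plate-corrected score three or more library SD toward inhibition, starting fluorescence score within five deviations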;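 further: score derived from kinetic fluorescence span divided by baseline fluorescence per well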
* = called active by the depositor. This is a sample that favours compounds with a hit; in the whole collection about 3.2% have one here.

How did N=c1c2c(-c3ccccc3)c(-c3ccccc3)n(Cc3ccco3)c2ncn1Cc1ccco1 do in these assays?
ANO1 activ: inactive; CHT inh: inactive; Rce1 inh: inactive; Kir21 inh: -9.8*; CHT allo act: inactive; ANO1 block: 100*

What do the screens show for `CC[C@]12C(=O)N(C)C[C@H]([C@@H]3C(=O)N(C)C(=O)[C@@H]31)N2C(=O)c1ccc(F)cc1`?
ANO1 activ: inactive

How did COC(=O)C1=C(C)N(Cc2ccccc2)C(=NCC2CC2)N[C@H]1c1ccccc1 do in these assays?
ANO1 activ: inactive

What do the screens show for `COc1ccc(CCOC(=O)c2ccc(N)c([N+](=O)[O-])c2)cc1`?
ANO1 activ: inactive; CHT inh: inactive; Rce1 inh: inactive; Kir21 inh: 1; CHT allo act: inactive; ANO1 block: inactive

How did CC(Oc1ccc(Br)cc1)C(=O)Nc1ccc(S(=O)(=O)N(C)C2CCN(C)CC2)cc1 (stereo not drawn) do in these assays?
ANO1 activ: -10*; CHT inh: inactive; Rce1 inh: inactive; Kir21 inh: -1; CHT allo act: 7.1*; ANO1 block: inactive

How did O=C(O)CC1=C(O)C(=O)N(c2ccccc2)C1c1ccccc1 (stereo not drawn) do in these assays?
ANO1 activ: inactive; CHT inh: inactive; Rce1 inh: inactive; Kir21 inh: 1.2; CHT allo act: inactive; ANO1 block: inactive

What do the screens show for `CC(OC(=O)c1ccccc1NS(=O)(=O)c1cccc(C(F)(F)F)c1)C(=O)N(C)Cc1ccccc1` (stereo not drawn)?
ANO1 activ: inactive; CHT inh: inactive; Rce1 inh: inactive; Kir21 inh: 1.5; CHT allo act: inactive; ANO1 block: 100*

What do the screens show for `CNc1nc(C)cc(C)c1S(=O)(=O)c1ccc(C)cc1`?
ANO1 activ: inactive; CHT inh: inactive; Rce1 inh: inactive; Kir21 inh: -5.8*; CHT allo act: inactive; ANO1 block: inactive

Results for C[C@H](NC(=O)CCCOc1ccc(Cl)cc1Cl)c1nnc2ccccn12 ?
ANO1 activ: inactive; CHT inh: inactive; Rce1 inh: inactive; Kir21 inh: -3.2; CHT allo act: inactive; ANO1 block: inactive

Results for COc1ccc(-c2n[nH]c(=S)n2-c2ccccc2C)cc1OC ?
ANO1 activ: inactive; CHT inh: inactive; Rce1 inh: inactive; Kir21 inh: 0.09; CHT allo act: inactive; ANO1 block: inactive

What do the screens show for `N#CC1=C(N)N(c2ccccc2)C(c2cccc([N+](=O)[O-])c2)C1(C#N)C#N` (stereo not drawn)?
ANO1 activ: inactive; CHT inh: inactive; Rce1 inh: inactive; Kir21 inh: -9.7*; CHT allo act: inactive; ANO1 block: inactive

Results for O=C(Cn1c2ccccc2c2nc3n(c(=O)c21)CCCS3)Nc1ccccc1 ?
ANO1 activ: inactive; CHT inh: inactive; Rce1 inh: inactive; Kir21 inh: 1.4; CHT allo act: inactive; ANO1 block: inactive

Results for Cc1nnc(SCc2ccccc2F)n1NCc1cccs1 ?
ANO1 activ: inactive; CHT inh: inactive; Rce1 inh: inactive; Kir21 inh: -4.2*; CHT allo act: inactive; ANO1 block: inactive

How did O=C(CCCc1nc2ccccc2s1)NCc1ccccc1 do in these assays?
ANO1 activ: inactive; CHT inh: inactive; Rce1 inh: inactive; Kir21 inh: -0.11; CHT allo act: inactive; ANO1 block: inactive

Results for Cc1ccc(C)c(OCCC(=O)NCCc2ccc(S(N)(=O)=O)cc2)c1 ?
ANO1 activ: inactive; CHT inh: inactive; Rce1 inh: inactive; Kir21 inh: -2.3; CHT allo act: inactive; ANO1 block: inactive

What do the screens show for `CC(C)Cc1ccc(C(C)C(=O)OCC(=O)c2c[nH]c3ccccc23)cc1` (stereo not drawn)?
ANO1 activ: inactive; CHT inh: inactive; Kir21 inh: -1.9; CHT allo act: inactive; ANO1 block: 100*

How did CCCCN(Cc1ccccc1)S(=O)(=O)c1ccc2c(c1)n(C)c(=O)c(=O)n2C do in these assays?
ANO1 activ: inactive; CHT inh: inactive; Rce1 inh: inactive; Kir21 inh: -0.37; CHT allo act: inactive; ANO1 block: inactive

How did NC(Cc1c[nH]c2ccc(OCc3ccccc3)cc12)C(=O)O (stereo not drawn) do in these assays?
ANO1 activ: inactive; CHT inh: inactive; Rce1 inh: inactive; Kir21 inh: 0.05; CHT allo act: inactive; ANO1 block: inactive

What do the screens show for `CCCCCCCCCCOC(=O)Cn1c(COc2ccccc2)[n+](C)c2ccccc21`?
ANO1 activ: inactive; CHT inh: inactive; Rce1 inh: inactive; Kir21 inh: -13*; CHT allo act: inactive; ANO1 block: inactive

How did CCc1nnc(N2C(=N)SCC2=O)s1 do in these assays?
ANO1 activ: inactive; CHT inh: inactive; Rce1 inh: inactive; Kir21 inh: 0.13; CHT allo act: inactive; ANO1 block: inactive

What do the screens show for `COc1ccc(C(CCNCc2ccc(N(C)C)cc2)C(C)C)cc1` (stereo not drawn)?
ANO1 activ: inactive; CHT inh: inactive; Rce1 inh: inactive; Kir21 inh: -5*; CHT allo act: inactive; ANO1 block: inactive

How did Cc1ccc(S(=O)(=O)Nc2ccccc2-c2ccccc2NS(=O)(=O)c2ccc(C)cc2)cc1 do in these assays?
ANO1 activ: inactive; CHT inh: inactive; Rce1 inh: inactive; Kir21 inh: 0.06; CHT allo act: inactive; ANO1 block: 100*

How did O=C1/C(=C/c2cccs2)SC(=S)N1CCC(=O)N1CCCCC1CCO (stereo not drawn) do in these assays?
ANO1 activ: inactive; CHT inh: inactive; Rce1 inh: inactive; Kir21 inh: -0.72; CHT allo act: inactive; ANO1 block: inactive

Results for COc1ccc(S(=O)(=O)N2CCCCCC2)cc1C(=O)N(C)Cc1ccc(OC)c(OC)c1OC ?
ANO1 activ: inactive; CHT inh: inactive; Rce1 inh: inactive; Kir21 inh: 1; CHT allo act: inactive; ANO1 block: inactive

Results for CC1CCN(c2ccc(NC(=O)c3ccc(Br)o3)cc2)CC1 ?
ANO1 activ: inactive; CHT inh: inactive; Rce1 inh: inactive; Kir21 inh: 0.92; CHT allo act: inactive; ANO1 block: inactive

How did COc1ccc(OC)c(/C=N/NC(=O)CSc2cc(C)nc3c(OC)cccc23)c1 do in these assays?
ANO1 activ: inactive; CHT inh: inactive; Rce1 inh: active; Kir21 inh: 0.39; CHT allo act: inactive; ANO1 block: inactive

What do the screens show for `CCn1c(SCC(=O)NC2CC2)nnc1-c1cccc(OC)c1`?
ANO1 activ: inactive; CHT inh: inactive; Rce1 inh: inactive; Kir21 inh: 1.4; CHT allo act: inactive; ANO1 block: inactive
